PubChem BioAssay AID488920 (Sanford-Burnham Center for Chemical Genomics, 2010)
Calls of active or inactive are those of the source. No stated cut-off is given here; in the data, active means IC50 below about 3 µM; inactive means the rest.

experiment: luminescence signal interference by compounds, dose response, artefact control for SENP inhibitor project, biochemical (AID 488920); details: luminescence interference counterscreen, spectral interferers

**Q.** For `C/C(=N\OC(=O)c1ccc(Br)cc1)c1ccccn1`, which IC50 is on record?
**A.** 548 nM (active)

**Q.** Which IC50 does the source give for `CCOc1ccc(/C=C2\CCc3ccccc3C2=O)cc1` here?
**A.** 782 nM (active)

**Q.** Which IC50 does the source give for `COc1ccc(C(=O)c2nccc3cc(OC)c(OC)cc23)cc1OC` here?
**A.** > 5000 nM (inactive)

**Q.** With `O=C(O)c1ccc2cc(-c3ccccc3)[nH]c2c1` as the molecule, how does the IC50 read?
**A.** 471 nM (active)

**Q.** For `Oc1[nH]c2ccccc2c1N=Nc1ccc(F)cc1`, which IC50 is on record?
**A.** 888 nM (active)

**Q.** For `CCn1c(O)c(N=Nc2ccc3ccccc3n2)c2ccccc21`, which IC50 is on record?
**A.** 2910 nM (active)

**Q.** Which IC50 does the source give for `Cc1ccc(/C=C/c2nc3ccccc3c(=O)[nH]2)cc1` here?
**A.** 403 nM (active)

**Q.** Which IC50 does the source give for `Cc1ccc(NC2=C/C(=N/S(=O)(=O)c3cccs3)c3ccccc3C2=O)cc1` here?
**A.** > 5000 nM (inactive)
